Experimental data published in PubChem BioAssay AID652115 (Broad Institute, 2013).
Where “and” joins values, the source holds several entries; their conditions need not be identical. Equal values may be shown once. About 3,800 (1.2%) of roughly 330,000 compounds were called active. The sample as a whole holds a higher share of actives than the screen did. A number with no mark means an inactive call. No stated cut-off is given here; in the data, active means inhibition above about 15%; inconclusive means no clear call, values can overlap the other calls; inactive means below that.

Target: NAD-dependent protein deacylase sirtuin-5, mitochondrial (Homo sapiens) (UniProt Q9NXA8)
Test: SIRT5 desuccinylase inhibitors, primary screen, biochemical, fluorescence imaging, single point, set 5 (AID 652115)
Settings: Purified SirT5, succinyl-peptide AMC, trypsin-coupled fluorescence; at 15 µM; stronger effect = higher value

Sequence of NAD-dependent protein deacylase sirtuin-5, mitochondrial (Homo sapiens) (Q9NXA8 whole entry, looked up): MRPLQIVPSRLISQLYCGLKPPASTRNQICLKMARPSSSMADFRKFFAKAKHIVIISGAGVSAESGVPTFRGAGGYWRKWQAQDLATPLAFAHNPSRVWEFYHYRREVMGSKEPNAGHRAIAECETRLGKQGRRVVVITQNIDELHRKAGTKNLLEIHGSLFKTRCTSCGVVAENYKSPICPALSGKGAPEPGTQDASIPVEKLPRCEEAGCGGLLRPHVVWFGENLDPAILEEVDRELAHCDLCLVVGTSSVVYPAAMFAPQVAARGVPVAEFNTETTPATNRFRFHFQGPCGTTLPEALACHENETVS

Point of comparison: C[C@@H]1CN([C@@H](C)CO)C(=O)c2c(c3ccccc3n2C)-c2ccccc2CO[C@@H]1CN(C)S(=O)(=O)c1ccc(F)cc1, inhibition 3.02%. Against it:
- CN(C)C(=O)[C@@H]1[C@@H](CO)[C@@H]2Cn3c(ccc(-c4ccncc4)c3=O)[C@H]1N2C(=O)NC1CCCC1 — lower, -68%
- COc1cccc(-c2cnc3c(c2)C(=O)N([C@H](C)CO)C[C@H](C)[C@@H](CN(C)Cc2ccc(C(=O)O)cc2)O3)c1 — lower, -2.74%
- O=C(C[C@H]1C[C@@H]2c3cc(NC(=O)CC4CC4)ccc3O[C@@H]2[C@H](CO)O1)NCc1ccccn1 — lower, -3.34%
- C[C@@H](O)C#Cc1cnc2c(c1)C(=O)N([C@@H](C)CO)C[C@H](C)[C@H](CN(C)C(=O)c1ccccc1F)O2 — lower, 2.03%
- O=C(Cn1ncc2c3ccccc3n(Cc3ccccc3)c2c1=O)NCCCN1CCOCC1 — lower, 0.065%
- CC1=C(C(=O)N(C)C)CC(CC(=O)NCCN2CCOCC2)C(=O)N1Cc1ccccc1 (stereo unspecified) — lower, -4.9%
- C[C@@H]1CCCCO[C@@H](CN(C)Cc2ccc3c(c2)OCO3)[C@H](C)CN([C@@H](C)CO)C(=O)c2cc(NS(C)(=O)=O)ccc2O1 — lower, -3.83%
- CC(C)(C)c1cc(C(=O)NN)n(Cc2ccc(Cl)cc2Cl)n1 — lower, 1.67%
- C[C@@H]1CN([C@@H](C)CO)C(=O)c2cc(NC(=O)Nc3ccc(C(F)(F)F)cc3)ccc2O[C@@H](C)CCCCO[C@@H]1CN(C)C(=O)Nc1cccc2ccccc12 — lower, -1.14%
- Cc1csc(NC(=O)c2ccc(-c3ccc(Cl)cc3Cl)o2)n1 — lower, -0.507%
- CC1CCN(C(=S)c2cccc(O)c2)CC1 — lower, 0.61%
- COc1ccc2c3c([nH]c2c1)[C@H](CO)N(C(=O)c1ccccc1)CC31CN(C(=O)Nc2cccc(F)c2)C1 — lower, 1.05%
- CC(C)c1cn([C@H]2C[C@@H]3O[C@H](CO)CC[C@@H]3O[C@@H]2CCc2ccc(C#CC3CCCCC3)cc2)nn1 — lower, -3.82%
- Cc1sc2c(c1C)c(=O)n(-c1ccccc1)c(=O)n2CC(=O)NCC1CCCO1 (stereo unspecified) — lower, -4.65%
- CCCNC(=O)CCc1c(C)nc2c(c(C)nn2-c2ccccc2)c1C — lower, -2.55%
- CCCC#Cc1ccc([C@@H]2[C@@H](CO)N3C(=O)CN(C(=O)Nc4cccc(F)c4)C[C@H]23)cc1 — higher, 6.12%
- CCC(=O)Nc1ccc2c(c1)C(=O)N(C)C[C@@H](OC)[C@H](C)CN(Cc1cccnc1)[C@@H](C)CO2 — lower, -0.588%
- Cn1c(CC(=O)Nc2ccc(F)cc2)nnc1SCC(=O)NC1CCCCC1 — lower, 0.115%
- Cc1ccc(SCC(=O)Nc2nncs2)cc1 — lower, -2.47%
- O=C(C[C@H]1C[C@@H]2c3cc(NC(=O)C4CCC4)ccc3O[C@@H]2[C@H](CO)O1)NCCN1CCCCC1 — lower, -1.29%
- C[C@H](CO)N1C[C@H](C)[C@@H](CN(C)C)Oc2c(NC(=O)Nc3ccc(F)cc3)cccc2C1=O — lower, -3.52%
- C[C@H]1CN([C@@H](C)CO)C(=O)c2cc(-c3ccccc3F)cnc2O[C@@H]1CN(C)C — lower, -1.72%
- CCCNC(=S)N1CCC(NC(=O)c2ccc(OC)cc2)CC1 — lower, 2.19%
- COCCNC(=O)C1CCN(S(=O)(=O)c2ccc3c(c2)OCCO3)CC1 — lower, -1.09%
- O=C(c1cccnc1)N1CC2(C1)[C@@H](c1ccccc1)[C@H](CO)N2C(=O)C1CCC1 — lower, -1.71%
- COc1ccc(NC(=O)c2ccccc2CC[N+](=O)[O-])cc1 — lower, -2.27%
- CCOC(=O)Cc1ncccc1C(=O)Nc1ccc(OC(F)(F)F)cc1 — lower, -0.166%
- COc1cccc(C(=O)Nc2ccc3c(c2)C(=O)N(C)[C@@H]2CC[C@H](CC(=O)NCCCN4CCOCC4)O[C@H]2CO3)c1 — lower, 1.19%
- COc1cccc(C#Cc2cnc3c(c2)C(=O)N([C@H](C)CO)C[C@@H](C)[C@@H](CN(C)C(=O)C2CCC2)O3)c1 — lower, 0.234%
- O=C(N[C@@H]1CC[C@@H](CC(=O)N2CCc3ccccc3C2)O[C@H]1CO)C1CC1 — higher, 3.34%
- CCS(=O)(=O)N1CC(=O)N2[C@H](CO)[C@@H](c3ccc(C#Cc4cccc(F)c4)cc3)[C@@H]2C1 — lower, -0.525%
- CCOc1ccccc1Nc1ccc(C(=O)O)cc1[N+](=O)[O-] — lower, -0.287%
- NC(=O)c1ccc(Nc2ccc3nonc3c2[N+](=O)[O-])cc1 — lower, 2.49%
- CCNC(=O)Nc1ccc2c(c1)C(=O)N(C)[C@H]1CC[C@H](CC(=O)NCC3CCCCC3)O[C@@H]1CO2 — higher, 3.92%
- CCC(=O)Nc1ccc2c(c1)C(=O)N(C)[C@H]1CC[C@H](CC(=O)NCC3CCCCC3)O[C@H]1CO2 — lower, -3.85%
- C[C@@H]1CN([C@H](C)CO)C(=O)CCCn2cc(nn2)CO[C@@H]1CN(C)Cc1ccccc1C(=O)O — lower, -0.401%
- COc1ccc2c3c([nH]c2c1)[C@H](CO)N(C(=O)C1CCCCC1)CC31CCN(C(=O)c2ccncc2)CC1 — lower, -1.36%
- Cc1noc(C)c1/C=N/Nc1ccc2ccccc2n1 — lower, -4.8%
- Cc1cc(=O)[nH]c(N/N=C/c2ccc3c(c2)OCCO3)n1 — lower, 2.57%
- CN(C)Cc1cn(CC[C@H]2CC[C@H](NC(=O)Nc3ccccc3F)[C@@H](CO)O2)nn1 — lower, -13.2%
- O=C(Nc1ccncc1)c1ccc([N+](=O)[O-])cc1Cl — lower, -1.67%
- Cc1ccnc(NC(=O)c2ccc(Cl)c([N+](=O)[O-])c2)c1 — lower, -6.51%
- COCC(=O)N[C@@H]1C[C@@H]2O[C@@H](CO)CC[C@@H]2O[C@@H]1CCc1ccc(-c2ccccc2)cc1 — lower, -3.27%
- CN(C)CC(=O)Nc1ccc2c(c1)[C@H]1C[C@H](CC(=O)NCc3ccccc3)O[C@@H](CO)[C@H]1O2 — lower, -5.86%
- Cc1cccc(CN(C)C[C@H]2OCc3cn(nn3)CCCC(=O)N([C@@H](C)CO)C[C@H]2C)c1 — lower, -2.48%
- CCCNC(=O)N1[C@H](CO)[C@@H](c2ccc(-c3ccc(C(=O)N(C)C)cc3)cc2)[C@@H]1C#N — higher, 5.61%
- COc1ccc(NC(=O)N(C)C[C@@H]2OCCCC[C@H](C)Oc3ccc(NC(=O)c4ccccc4)cc3C(=O)N([C@H](C)CO)C[C@H]2C)cc1 — higher, 3.2%
- OC[C@@H]1[C@H](c2ccc(Br)cc2)[C@@H]2CN(Cc3ccccn3)CCCCN12 — higher, 3.43%
- CCC(=O)N1CCCCN2[C@H](CO)[C@@H](c3ccc(-c4cccnc4)cc3)[C@H]2C1 — lower, 0.057%
- CN1C(=O)c2cc(NC(=O)NC3CCCC3)ccc2OC[C@@H]2O[C@@H](CC(=O)O)CC[C@H]21 — lower, -7.32%
- O=C(C[C@@H]1CC[C@H](NC(=O)Nc2ccc(F)cc2)[C@H](CO)O1)NCc1ccccn1 — lower, 1.52%
- CC=Cc1ccc2n(c1=O)C[C@@H]1[C@@H](CO)[C@H](C(=O)NCC3CC3)[C@H]2N1C(=O)c1ccccc1 (mixture of isomers) — lower, -10.5%
- COC(=O)C[C@@H]1C[C@@H]2c3cc(NC(=O)NC4CCCC4)ccc3O[C@@H]2[C@@H](CO)O1 — lower, -3%
- C[C@@H]1CN([C@H](C)CO)C(=O)Cc2cc(NC(=O)Cc3cn(C)c4ccccc34)ccc2O[C@@H]1CN(C)S(=O)(=O)c1ccccc1 — lower, 0.96%
- C[C@H]1CN([C@@H](C)CO)C(=O)c2c(c3ccccc3n2C)-c2ccccc2CO[C@H]1CN(C)S(=O)(=O)c1ccc(C#N)cc1 — higher, 3.54%
- C[C@H]1CN([C@@H](C)CO)C(=O)c2cc(NC(=O)Cc3cn(C)c4ccccc34)ccc2O[C@H]1CN(C)Cc1ccc(Cl)c(Cl)c1 — higher, 7.81%
- Cc1ccc(S(=O)(=O)N(C)C[C@@H]2Oc3ccc(NC(=O)Cc4cn(C)c5ccccc45)cc3C(=O)N([C@@H](C)CO)C[C@@H]2C)cc1 — higher, 4.27%
- C[C@@H]1CN([C@@H](C)CO)C(=O)c2cc(NC(=O)Cc3ccccc3)ccc2O[C@H]1CN(C)Cc1ccc(Cl)c(Cl)c1 — higher, 14.1%

With CCN1/C(=C\c2ccc3ccccc3[n+]2CC)Sc2cc(C)ccc21 the inhibition was 28.6% (active).
For CC1c2nc3ccccc3n2C(CC(=O)NCCCN2CCOCC2)C(=O)N1Cc1ccccc1 (stereo unspecified), the inhibition was 112% (active).
With N#CC(C#N)=CN=c1ccn(Cc2ccc(Cl)cc2Cl)cc1 the inhibition was 16.1% (active).
For CC1CCN(C(=S)c2ccc(-c3ccc(Cl)cc3Cl)o2)CC1, the inhibition was 17.1% (active).
With Cc1nn(-c2ccccc2)c2c1c(C)c(CCC(=O)NCC1CCCO1)c(=O)n2C (stereo unspecified) the inhibition was 39.7% (active).
In the case of Cc1ccc(NC(=O)Cc2nnc(SCC(=O)Nc3nncs3)n2C)cc1, the inhibition is reported as 17.8% (active).
For CC(C)OCCCNC(=S)N1CCC(C(=O)c2ccc3c(c2)OCCO3)CC1, the inhibition was 26.6% (active).
CCOC(=O)Cc1ncccc1C(=O)Nc1ccc(OC)cc1 was tested, and the inhibition was 15.7% (active).
NC(=O)c1ccc(Nc2ccc3c(c2)CCC3)c([N+](=O)[O-])c1 was tested, and the inhibition was 28.4% (active).
For CCCNC(=O)Nc1ccc2c(c1)C(=O)N(C)[C@H]1CC[C@H](CC(=O)NCC3CCCCC3)O[C@@H]1CO2, the inhibition was 31.7% (active).
For COc1cccc(S(=O)(=O)N2[C@@H]3CNC[C@H]2C3c2ccc(-c3cccc(C(=O)N(C)C)c3)cc2)c1 (stereo partly specified), the inhibition was 3.63% and 4.46%.
C(=N\Nc1ccc2ccccc2n1)/c1ccc2c(c1)OCO2 was tested, and the inhibition was 15.4% (active).
With O=C(Nc1ccncc1)c1ccc(Cl)c([N+](=O)[O-])c1 the inhibition was 31.2% (active).
OC[C@H]1[C@H](c2ccc(-c3cccnc3)cc2)[C@H]2CN(Cc3ccccn3)CCCCN21 was tested, and the inhibition was 15.6% (active).
Cc1ccc(S(=O)(=O)N(C)C[C@@H]2OCc3ccccc3-c3c(n(C)c4ccccc34)C(=O)N([C@@H](C)CO)C[C@@H]2C)cc1 was tested, and the inhibition was 17.7% (active).
In the case of C[C@H]1CN([C@@H](C)CO)C(=O)c2cc(NC(=O)Cc3cn(C)c4ccccc34)ccc2O[C@@H]1CN(C)Cc1ccc(Cl)c(Cl)c1, the inhibition is reported as 22.6% (active).
With Cc1ccc(S(=O)(=O)N(C)C[C@H]2Oc3ccc(NC(=O)Cc4cn(C)c5ccccc45)cc3CC(=O)N([C@@H](C)CO)C[C@H]2C)cc1 the inhibition was 16.9% (active).
